PubChem BioAssay (NCI)
The panel holds about 79,000 compounds, 15% with a hit somewhere; the sample as a whole holds those more often. A number with no mark means an inactive call. The source made the active and inactive calls. Cut-off read from the data, not from the text of the source: active = growth inhibition above about 70%; inactive = the rest.

Assay: NCI Yeast Anticancer Drug Screen. Data for the sgs1 mgt1 strain (AID 161);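 note: 0% = growth of cultures given vehicle only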
Conditions: S. cerevisiae sgs1 mgt1 strain, at 5.0 µM (retest, dose inferred, filed as 0.5), stronger effect = higher value
Summary of the method: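 Test agents were incubated with a DNA-repair-mutant yeast strain. Growth was then read and compared against vehicle-treated controls.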

Structure (SMILES) | growth inhibition
Cc1ccccc1Sc1ccccc1[N+](=O)[O-] | 0%
Nc1nc(-c2ccc3c(c2)Sc2ccccc2O3)cs1 | 57%
CC(C)(C)C1CCC2c3c([nH]c4ccccc34)C3C(=O)N(c4ccc(C(=O)O)cc4)C(=O)C3C2C1 (stereo not given) | 99% (active)
CCC[CH2][Sn]([CH2]CCC)([O]N(C)C(=O)c1ccc(Br)cc1)[O]N(C)C(=O)c1ccc(Br)cc1 | 33%
COC(=O)c1ccc([N+](=O)[O-])o1 | 4%
O=C(OC1=C(Br)C(=O)c2ccccc2C1=O)c1ccccc1 | 32%
O=C(O)C/C(=C\c1ccco1)C(=O)O | -4%
N#C/C(=C/c1ccc([N+](=O)[O-])o1)c1ccccc1 | -6%
CCN(CC)CCOc1ccc(C=C2c3ccccc3-c3ccccc32)cc1 | 99% (active)
Nc1ncnc(N2CCOCC2)c1N | 3%
Cc1cc(Cl)ccc1N1C(=O)C(=O)C(c2nc3ccccc3o2)C(=O)C1=O | 38%
Cc1nc2c(Cl)nc(Cl)nc2s1 | 20%
CC1=NOC(=O)/C1=C/c1ccc(Cl)c(Cl)c1 | -11%
CN(CCC(=O)/C(=C\c1ccc(Cl)cc1)c1ccccc1)Cc1ccccc1 | 99% (active)
C(=N\N=C\c1ccc2c(c1)OCO2)/c1ccc2c(c1)OCO2 | 0%
Clc1ccc(CSc2ncnc3c2ncn3C2CCCCO2)cc1 (stereo not given) | 15%
CC(=O)OC/C=C/CCCOC(C)=O | -7%
CCCCCCCCCCOC(=O)c1cccnc1 | 7%
Cc1ccc2c(c1)C1(SCC(=O)N1c1ccc(Cl)cc1)C(=O)N2 (stereo not given) | 5%
Oc1ccc(C2CCc3ccccc32)cc1 (stereo not given) | -7%

Structure (SMILES) | growth inhibition
[O-][N+]1=C2CCC/C(=N/O)C2(O)C2CCCCC21N1CCOCC1 (stereo not given) | 24%
CCCCN(c1ccccc1)c1ncnc2c1ncn2C | 0%
Cc1cc(C)nc(/C=C/c2ccccc2)c1 | -9%
CCCCN(C)N=Nc1c(C(N)=O)n[nH]c1C(C)C | -4%
O=C1C(Cl)=C(Cl)C(=O)C2=C1CC(Cl)C(Cl)C2 (stereo not given) | 91% (active)
O=C1Oc2ccccc2C(=O)/C1=C/N1C(=O)/C(=C/c2ccc3c(c2)OCO3)SC1=S | 4%
O=C(/C=C/c1ccc(O)cc1)c1cc(Cl)ccc1O | 36%
CCCC(C(=O)OCCNC1CCCCC1)c1ccccc1 (stereo not given) | 0%
c1ccc2cc3c(cc2c1)Nc1c2ccccc2nc2cccc-3c12 | 24%
CCCC1CCCC1(CC(=O)c1ccccc1)C(=O)O (stereo not given) | 25%
COc1ccc(CCN2C(=O)C(=O)N(C3CCCCC3)C2=O)cc1OC | -3%
COC(C(=O)O)c1ccccc1 (stereo not given) | -2%
CCCCCCCCC(=O)NCCCNCCCNC(=O)CCCCCCCC | -4%
C[Si](C)(CCC(=O)O)O[Si](C)(C)CCC(=O)O | -6%
Cc1c2cc[n+](C)cc2c(C)c2c1[nH]c1ccc(Cl)cc12 | 48%
O=[N+]([O-])c1ccc(C2=Nn3c(nnc3-c3ccc(Cl)cc3)SC2)o1 | 29%
CCCCCCCCCCN(CCCCCCCCCC)CC(O)c1cc(-c2ccccc2)nc2ccccc12 (stereo not given) | -22%
O=C(c1ccccc1)C(c1ccccc1)C1(O)C(=O)Nc2c(Cl)cc(Cl)cc21 (stereo not given) | -18%
COC(=S)S | 5%
CC/C(=C(\CC)c1ccc(O)c(CN(CC)CC)c1)c1ccc(OC)cc1 | -31%
